Tests used:
Assay in all cases: phenotypically active (imaging signature differs from DMSO and reproducible) at any of 0.3-9 uM (binary (1 = active, 0 = inactive)); higher = active
Settings in all cases: treatment time: 24 h
[1] = tested on: A549-ACTB-RAB5A
Method in brief: (§1)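 After 24 h at 0.3, 1, 3 or 9 µM, with four wells per treatment, fifteen gene-edited A549, HepG2 and WPMY1 reporter lines carrying BFP, GFP and RFP/FusionRed were imaged live. Each well's live-cell features were expressed relative to solvent control wells. Deviation required ≥3 of 4 wells past the 95th percentile of control Euclidean distances, and reproducibility a median replicate Pearson correlation over the 95th percentile of non-replicates. Phenotypic activity rested on both.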

[2] = tested on: A549-CANX-COX4
Method in brief: as §1

[3] = tested on: A549-GM130-SQSTM1
Method in brief: as §1

[4] = tested on: A549-TP53BP1-CLTA
Method in brief: as §1

[5] = tested on: A549-TUBA1B-RELA
Method in brief: as §1

[6] = tested on: HepG2-ACTB-RAB5A
Method in brief: as §1

[7] = tested on: HepG2-CANX-COX4
Method in brief: as §1

[8] = tested on: HepG2-GM130-SQSTM1
Method in brief: as §1

[9] = tested on: HepG2-TP53BP1-CLTA
Method in brief: as §1

[10] = tested on: HepG2-TUBA1B-RELA
Method in brief: as §1

[11] = tested on: WPMY1-ACTB-RAB5A
Method in brief: as §1

[12] = tested on: WPMY1-CANX-COX4
Method in brief: as §1

[13] = tested on: WPMY1-GM130-SQSTM1
Method in brief: as §1

[14] = tested on: WPMY1-TP53BP1-CLTA
Method in brief: as §1

[15] = tested on: WPMY1-TUBA1B-RELA
Method in brief: as §1

Measured: phenotypically active

CCN1C[C@]2(COC)CC[C@H](O)[C@]34[C@@H]5C[C@H]6[C@H](OC)[C@@H]5[C@](O)(C[C@@H]6OC)[C@](O)([C@H]13)[C@@H](OC)[C@H]24 [Delsoline]
inactive: [1] 0 | [2] 0 | [3] 0 | [4] 0 | [5] 0 | [6] 0 | [7] 0 | [8] 0 | [9] 0 | [10] 0 | [11] 0 | [12] 0 | [13] 0 | [14] 0 | [15] 0

CNC(C)(C)Cc1ccccc1 [mephentermine]
inactive: [1] 0 | [2] 0 | [3] 0 | [4] 0 | [5] 0 | [6] 0 | [7] 0 | [8] 0 | [9] 0 | [10] 0 | [11] 0 | [12] 0 | [13] 0 | [14] 0 | [15] 0

COC1=CC(=O)O[C@@H](/C=C/c2ccccc2)C1 [Kawain]
inactive: [1] 0 | [2] 0 | [3] 0 | [4] 0 | [5] 0 | [6] 0 | [7] 0 | [8] 0 | [9] 0 | [10] 0 | [11] 0 | [12] 0 | [13] 0 | [14] 0 | [15] 0

NC(=O)CS(=O)C(c1ccccc1)c1ccccc1 (stereo not given) [modafinil]
inactive: [1] 0 | [2] 0 | [3] 0 | [4] 0 | [5] 0 | [6] 0 | [7] 0 | [8] 0 | [9] 0 | [10] 0 | [11] 0 | [12] 0 | [13] 0 | [14] 0 | [15] 0

CCC1(CC)C(=O)NC(=O)N(C)C1=O [metharbital]
inactive: [1] 0 | [2] 0 | [3] 0 | [4] 0 | [5] 0 | [6] 0 | [7] 0 | [8] 0 | [9] 0 | [10] 0 | [11] 0 | [12] 0 | [13] 0 | [14] 0 | [15] 0

N#CC(CCN1CCC(C(=O)O)(c2ccccc2)CC1)(c1ccccc1)c1ccccc1 [difenoxin]
inactive: [1] 0 | [2] 0 | [3] 0 | [4] 0 | [5] 0 | [6] 0 | [7] 0 | [8] 0 | [9] 0 | [10] 0 | [11] 0 | [12] 0 | [13] 0 | [14] 0 | [15] 0

CCOC(=O)C1(c2ccccc2)CCN(C)CC1 [meperidine]
inactive: [1] 0 | [2] 0 | [3] 0 | [4] 0 | [5] 0 | [6] 0 | [7] 0 | [8] 0 | [9] 0 | [10] 0 | [11] 0 | [12] 0 | [13] 0 | [14] 0 | [15] 0

CC[C@H]1C2C[C@H]3[C@@H]4N(C)c5ccccc5[C@]45C[C@H](C2[C@H]5O)N3[C@@H]1O (stereo not given in full) [Ajmaline]
inactive: [1] 0 | [2] 0 | [3] 0 | [4] 0 | [5] 0 | [6] 0 | [7] 0 | [8] 0 | [9] 0 | [10] 0 | [11] 0 | [12] 0 | [13] 0 | [14] 0 | [15] 0

C[C@H]1CCC2(NC1)O[C@H]1C[C@H]3[C@@H]4CC[C@H]5C[C@@H](O[C@@H]6O[C@H](CO)[C@H](O[C@@H]7O[C@H](CO)[C@@H](O)[C@H](O[C@@H]8OC[C@@H](O)[C@H](O)[C@H]8O)[C@H]7O[C@@H]7O[C@H](CO)[C@@H](O)[C@H](O)[C@H]7O)[C@H](O)[C@H]6O)CC[C@]5(C)[C@H]4CC[C@]3(C)[C@H]1[C@@H]2C (stereo not given in full) [Tomatine]
inactive: [1] 0 | [2] 0 | [3] 0 | [4] 0 | [5] 0 | [6] 0 | [7] 0 | [8] 0 | [9] 0 | [10] 0 | [11] 0 | [12] 0 | [13] 0 | [14] 0 | [15] 0

O=C1C[C@@H]2OCC=C3C[N+]4([O-])CC[C@]56c7ccccc7N1[C@H]5[C@H]2[C@H]3C[C@@H]64 (stereo not given in full) [Genostrychnine base]
inactive: [1] 0 | [2] 0 | [3] 0 | [4] 0 | [5] 0 | [6] 0 | [7] 0 | [8] 0 | [9] 0 | [10] 0 | [11] 0 | [12] 0 | [13] 0 | [14] 0 | [15] 0

Source: the supplement of paper PMC7411054
